Reference: PubChem BioAssay (EPA / NIEHS)
Records with an inconclusive call do not appear. Calls of active or inactive are those of the source. The calls were made as follows, unless noted: active = hit-call score of the fitted dose curve at least 0.9, where 1 is the maximum; inactive = score below 0.9.

Legend:
[1] = ATG_PBREM_CIS: Attagene CIS-FACTORIAL HepG2 Assay for human Phenobarbital-responsive Enhancer Module (PBREM) (AID 2282955); conditions: HepG2 PBREM cis-reporter, Attagene multiplexed transcription; actives raise or lower the signal
Method in brief: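 HepG2 cells transiently transfected with multiple cis-regulated reporter transcription units; endogenous factor activity at the PBREM element measured as reporter mRNA 24 h after dosing, via RT-PCR and capillary electrophoresis of fluorescent fragments; bidirectional fitting versus DMSO.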

[2] = biological target: Paired box protein Pax-6 (Homo sapiens) (UniProt P26367); assay: ATG_Pax6_CIS: Attagene CIS-FACTORIAL HepG2 Assay for human Paired Box 6 (PAX6) (AID 2282956); conditions: HepG2 CIS-FACTORIAL PAX6 reporter transcription, RNA readout; actives raise or lower the signal
Method in brief: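 Multiplexed cis-reporter HepG2 system; 24 h treatment; reporter mRNA read by RT-PCR/CE fluorescence; bidirectional fit vs DMSO.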

[3] = ATG_RORE_CIS: Attagene CIS-FACTORIAL HepG2 Assay for human RAR-related Orphan Receptor Element (RORE) (AID 2282959); conditions: HepG2 Attagene cis-factorial RORE reporter, mRNA; actives raise or lower the signal
Method in brief: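 HepG2 cells transiently transfected with multiple cis-element reporter transcription units, exposed to chemical for 24 h. Reporter mRNA quantified by RT-PCR, 6-FAM primer-extension labeling, HpaI digestion and capillary electrophoresis; bidirectional fit versus DMSO baseline.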

[4] = ATG_Sox_CIS: Attagene CIS-FACTORIAL HepG2 Assay for human SRY-box transcription factor (SOX) (AID 2282960); conditions: HepG2 Attagene cis-factorial SOX reporter, mRNA; actives raise or lower the signal
Method in brief: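 HepG2 cells transiently transfected with cis-element-driven multiple reporter transcription units, dosed 24 h; reporter mRNA measured by RT-PCR, FAM labelling, HpaI digestion and capillary electrophoresis. Bidirectional fit versus DMSO baseline.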

[5] = biological target: Transcription factor Sp1 (Homo sapiens) (UniProt P08047); assay: ATG_Sp1_CIS: Attagene CIS-FACTORIAL HepG2 Assay for human Specificity Protein 1 (Sp1) (AID 2282961); conditions: HepG2 Sp1 cis-reporter transcription, actives raise or lower the signal
Method in brief: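 HepG2 cells transiently transfected with multiple reporter transcription units driven by cis-regulatory elements; Sp1-responsive reporter mRNA measured 24 h after dosing by RT-PCR and capillary electrophoresis fluorescence, fitted bidirectionally against DMSO baseline.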

[6] = ATG_SREBP_CIS: Attagene CIS-FACTORIAL HepG2 Assay for human Sterol Regulatory Element Binding (SREBP) (AID 2282962); conditions: HepG2 Attagene cis-factorial SREBP reporter, mRNA; actives raise or lower the signal
Method in brief: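 mRNA induction of transfected cis-promoter reporters in HepG2 cells, 24 h post-dose. Detection: RT-PCR with 6-FAM-labelled products, HpaI digest, capillary electrophoresis. DMSO served as negative control and baseline.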

[7] = biological target: Signal transducer and activator of transcription 3 (Homo sapiens) (UniProt P40763); assay: ATG_STAT3_CIS: Attagene CIS-FACTORIAL HepG2 Assay for human Signal Transducer and Activator of Transcription 3 (STAT3) (AID 2282963); conditions: HepG2, Attagene cis-factorial STAT3 reporter transcription; actives raise or lower the signal
Method in brief: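 Endogenous STAT3-responsive cis-element activity was read in transiently transfected HepG2 cells after 24 h treatment. Reporter transcripts were quantified via RT-PCR and capillary electrophoresis, with DMSO as negative control and bidirectional curve fitting.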

[8] = ATG_TA_CIS: Attagene CIS-FACTORIAL HepG2 Assay for human TA Basal Promoter (AID 2282964); conditions: HepG2 Attagene CIS-factorial TA basal promoter reporter; actives raise or lower the signal
Method in brief: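 Background-control readout: TA basal promoter reporter mRNA, fitted in both directions relative to DMSO. Measured by RT-PCR and capillary electrophoresis 24 hours after treating HepG2 human liver cells transiently carrying multiplexed cis-regulated reporter constructs.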

[9] = ATG_TCF_b_cat_CIS: Attagene CIS-FACTORIAL HepG2 Assay for human T-Cell-Factor with beta-catenin (TCF/b-cat) (AID 2282965); conditions: HepG2 TCF/beta-catenin cis-reporter transcription, actives raise or lower the signal
Method in brief: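 Measured: reporter mRNA in HepG2 transiently transfected with cis-promoter reporter units, 24 h after chemical addition. Fitting was bidirectional, DMSO as negative control.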

[10] = ATG_TAL_CIS: Attagene CIS-FACTORIAL HepG2 Assay for human TAL Basal Promoter (AID 2282966); conditions: HepG2 Attagene cis-factorial TAL promoter reporter; actives raise or lower the signal;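 also: background control endpoint measuring basal TAL promoter reporter mRNA not a specific factor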
Method in brief: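 HepG2 cells transiently transfected with multiplexed cis-promoter reporter units, dosed 24 h. Reporter mRNA quantified by RT-PCR, 6-FAM labelling, HpaI digestion and capillary electrophoresis; TAL basal promoter serves as background control, fitted bidirectionally versus DMSO.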

[11] = ATG_TGFb_CIS: Attagene CIS-FACTORIAL HepG2 Assay for human Transforming Growth Factor (TGF) (AID 2282967); conditions: HepG2 Attagene CIS TGFb reporter, mRNA transcription; actives raise or lower the signal
Method in brief: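 Endogenous TGFB1-linked transcription factor activity read as reporter mRNA via RT-PCR and capillary electrophoresis, 24 h after dosing transiently transfected HepG2 cells. Gain or loss of signal fitted relative to DMSO.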

[12] = ATG_VDRE_CIS: Attagene CIS-FACTORIAL HepG2 Assay for human Vitamin D Receptor Element (VDRE) (AID 2282968); conditions: HepG2 VDRE cis-reporter transcription, actives raise or lower the signal
Method in brief: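 Reporter mRNA induction, quantified by capillary electrophoresis of fluorescently labelled RT-PCR products, was read 24 h after dosing HepG2 cells carrying transiently transfected cis-regulated reporter units; gain or loss relative to DMSO.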

[13] = biological target: Nuclear receptor subfamily 1 group I member 3 (Homo sapiens) (UniProt Q14994); assay: ATG_CAR_TRANS: Attagene TRANS-FACTORIAL HepG2 Assay for human Constitutive Androstane Receptor (CAR) (AID 2282969; active = hit-call score of the fitted dose curve at least 0.9, where 1 is the maximum;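 also: activators raise reporter mRNA above DMSO so AC50 marks induction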); conditions: HepG2 Attagene TRANS-FACTORIAL CAR reporter
Method in brief: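 Readout is reporter mRNA induction, quantified by fluorescent primer extension and capillary electrophoresis after RT-PCR. Cells were HepG2 transiently carrying chimeric NR-Gal4 constructs with GAL4-UAS reporters, treated for 24 h; activity scored upward from DMSO.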

[14] = biological target: Estrogen receptor (Homo sapiens) (UniProt P03372); assay: ATG_ERa_TRANS: Attagene TRANS-FACTORIAL HepG2 Assay for human Estrogen Receptor alpha (ERa) (AID 2282970; active = hit-call score of the fitted dose curve at least 0.9, where 1 is the maximum); conditions: HepG2 Attagene TRANS ERa GAL4 reporter, mRNA
Method in brief: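 HepG2 cells transiently transfected with multiplexed GAL4-UAS reporter units read out chimeric NR-Gal4 activity. After 24 h compound exposure, reporter mRNA was quantified by RT-PCR, 6-FAM labeling, HpaI digestion and capillary electrophoresis, relative to DMSO.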

[15] = biological target: X-box-binding protein 1 (Homo sapiens) (UniProt P17861); assay: ATG_Xbp1_CIS: Attagene CIS-FACTORIAL HepG2 Assay for human X-box Binding Protein 1 (XBP1) (AID 2282972); conditions: HepG2 XBP1 cis-element reporter, Attagene multiplex; actives raise or lower the signal
Method in brief: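 Fluorescence-labelled cDNA fragments from reporter transcripts, separated by capillary electrophoresis, give the signal. Source: HepG2 cells transfected with promoter-driven reporter units, harvested 24 h post-dose. DMSO served as reference for bidirectional curve fitting.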

[16] = ATG_M_19_TRANS: Attagene TRANS-FACTORIAL HepG2 Assay for M19 Transcription Factor (Internal Marker) (AID 2282974; active = hit-call score of the fitted dose curve at least 0.9, where 1 is the maximum); conditions: HepG2 Attagene TRANS-FACTORIAL M19 internal marker reporter
Method in brief: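 HepG2 cells transiently transfected with multiple GAL4-UAS reporter transcription units were exposed to chemicals for 24 h. Reporter mRNA was read by RT-PCR, 6-FAM primer extension, HpaI digestion and capillary electrophoresis; gain of signal fitted relative to DMSO.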

[17] = ATG_GAL4_TRANS: Attagene TRANS-FACTORIAL HepG2 Assay for GAL4 (Internal Marker) (AID 2282976; active = hit-call score of the fitted dose curve at least 0.9, where 1 is the maximum); conditions: HepG2 Attagene TRANS GAL4 internal marker reporter
Method in brief: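 Background-control readout: GAL4-UAS reporter transcript in transiently transfected HepG2 cells after 24 h compound exposure. Measured by RT-PCR, 6-FAM primer extension, HpaI digest and capillary electrophoresis; gain-of-signal fit versus DMSO.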

[18] = ATG_PPRE_CIS: Attagene CIS-FACTORIAL HepG2 Assay for human Peroxisome Proliferator-activated Response Element (PPRE) (AID 2282958); conditions: HepG2 PPRE cis-element reporter, Attagene transcription factor profiling; actives raise or lower the signal
Method in brief: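 HepG2 cells transiently transfected with multiplexed cis-element reporter units measure endogenous transcription factor activity. After 24 h compound exposure, reporter mRNA is quantified by RT-PCR, 6-FAM labeling, HpaI digestion and capillary electrophoresis; bidirectional fits are made against DMSO baseline.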

[19] = biological target: Steroid hormone receptor ERR1 (Homo sapiens) (UniProt P11474); assay: ATG_ERRa_TRANS: Attagene TRANS-FACTORIAL HepG2 Assay for human Estrogen-Related Receptor alpha (ERRa) (AID 2282971; active = hit-call score of the fitted dose curve at least 0.9, where 1 is the maximum); conditions: HepG2 Attagene TRANS reporter, ERRa transactivation
Method in brief: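 HepG2 cells transiently transfected with GAL4-UAS reporter units and chimeric NR-Gal4 constructs; after 24 hour compound incubation, reporter mRNA quantified by RT-PCR, fluorescent labelling and capillary electrophoresis, gain of signal versus DMSO.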

[20] = ATG_PXRE_CIS: Attagene CIS-FACTORIAL HepG2 Assay for human Pregnane X Receptor Element (PXRE) (AID 2282957); conditions: HepG2 Attagene CIS-FACTORIAL PXRE reporter, mRNA; actives raise or lower the signal
Method in brief: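 HepG2 cells transiently transfected with cis-element-driven multiplexed reporter units; after 24 h chemical exposure, reporter mRNA measured by RT-PCR, 6-FAM labelling, HpaI digestion and capillary electrophoresis. Bidirectional fitting relative to DMSO.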

Measured: AC50

Sequence of Paired box protein Pax-6 (Homo sapiens) (P26367 whole entry, looked up): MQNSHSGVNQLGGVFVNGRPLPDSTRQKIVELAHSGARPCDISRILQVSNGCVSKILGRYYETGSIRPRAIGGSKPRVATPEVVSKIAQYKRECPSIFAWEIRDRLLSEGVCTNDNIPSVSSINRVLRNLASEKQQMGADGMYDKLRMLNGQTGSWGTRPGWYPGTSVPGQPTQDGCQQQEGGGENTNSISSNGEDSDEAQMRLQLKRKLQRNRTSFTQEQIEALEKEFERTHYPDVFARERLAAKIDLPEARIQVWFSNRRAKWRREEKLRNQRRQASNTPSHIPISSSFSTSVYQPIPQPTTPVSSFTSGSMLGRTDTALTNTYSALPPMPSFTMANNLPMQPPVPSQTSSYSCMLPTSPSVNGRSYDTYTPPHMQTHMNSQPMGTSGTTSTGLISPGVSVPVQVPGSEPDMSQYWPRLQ
Sequence of X-box-binding protein 1 (Homo sapiens) (P17861 whole entry, looked up, the tested form may be a part): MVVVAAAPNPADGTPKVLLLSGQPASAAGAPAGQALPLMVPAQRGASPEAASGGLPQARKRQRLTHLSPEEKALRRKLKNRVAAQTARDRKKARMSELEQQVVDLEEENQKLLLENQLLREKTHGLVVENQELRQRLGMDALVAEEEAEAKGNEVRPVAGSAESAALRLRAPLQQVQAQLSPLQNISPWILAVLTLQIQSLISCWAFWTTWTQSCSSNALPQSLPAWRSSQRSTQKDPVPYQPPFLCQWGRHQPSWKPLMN
Sequence of Nuclear receptor subfamily 1 group I member 3 (Homo sapiens) (Q14994 whole entry, looked up, the tested form may be a part): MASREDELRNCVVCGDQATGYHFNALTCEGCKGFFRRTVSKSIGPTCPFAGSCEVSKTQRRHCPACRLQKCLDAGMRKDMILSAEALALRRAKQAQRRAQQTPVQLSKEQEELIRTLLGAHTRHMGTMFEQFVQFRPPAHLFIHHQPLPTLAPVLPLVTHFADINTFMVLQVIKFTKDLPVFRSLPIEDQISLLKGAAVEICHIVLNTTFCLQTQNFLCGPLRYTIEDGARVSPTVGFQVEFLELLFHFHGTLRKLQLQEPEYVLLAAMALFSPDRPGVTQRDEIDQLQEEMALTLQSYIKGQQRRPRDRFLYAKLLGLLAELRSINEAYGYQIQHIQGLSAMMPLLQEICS
Sequence of Signal transducer and activator of transcription 3 (Homo sapiens) (P40763 whole entry, looked up): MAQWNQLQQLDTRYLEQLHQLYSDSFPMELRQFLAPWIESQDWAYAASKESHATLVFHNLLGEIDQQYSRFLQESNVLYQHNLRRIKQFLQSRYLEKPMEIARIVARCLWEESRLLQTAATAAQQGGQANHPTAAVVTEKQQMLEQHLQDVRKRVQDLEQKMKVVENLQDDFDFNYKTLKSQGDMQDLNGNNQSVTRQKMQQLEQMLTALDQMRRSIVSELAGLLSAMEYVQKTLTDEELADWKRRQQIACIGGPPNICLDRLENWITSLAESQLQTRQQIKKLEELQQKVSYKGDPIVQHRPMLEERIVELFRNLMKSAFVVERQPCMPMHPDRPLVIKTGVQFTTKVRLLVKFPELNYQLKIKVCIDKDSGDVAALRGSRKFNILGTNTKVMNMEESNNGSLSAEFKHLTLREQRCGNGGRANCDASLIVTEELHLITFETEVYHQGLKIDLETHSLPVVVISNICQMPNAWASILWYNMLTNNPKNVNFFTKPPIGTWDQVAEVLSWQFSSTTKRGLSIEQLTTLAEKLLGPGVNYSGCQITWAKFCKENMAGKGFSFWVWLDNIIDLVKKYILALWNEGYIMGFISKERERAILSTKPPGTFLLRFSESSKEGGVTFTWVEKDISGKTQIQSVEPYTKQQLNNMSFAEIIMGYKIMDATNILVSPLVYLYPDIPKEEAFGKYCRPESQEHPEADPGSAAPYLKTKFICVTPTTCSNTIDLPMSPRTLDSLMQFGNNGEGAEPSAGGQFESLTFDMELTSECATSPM
Sequence of Estrogen receptor (Homo sapiens) (P03372 whole entry, looked up, the tested form may be a part): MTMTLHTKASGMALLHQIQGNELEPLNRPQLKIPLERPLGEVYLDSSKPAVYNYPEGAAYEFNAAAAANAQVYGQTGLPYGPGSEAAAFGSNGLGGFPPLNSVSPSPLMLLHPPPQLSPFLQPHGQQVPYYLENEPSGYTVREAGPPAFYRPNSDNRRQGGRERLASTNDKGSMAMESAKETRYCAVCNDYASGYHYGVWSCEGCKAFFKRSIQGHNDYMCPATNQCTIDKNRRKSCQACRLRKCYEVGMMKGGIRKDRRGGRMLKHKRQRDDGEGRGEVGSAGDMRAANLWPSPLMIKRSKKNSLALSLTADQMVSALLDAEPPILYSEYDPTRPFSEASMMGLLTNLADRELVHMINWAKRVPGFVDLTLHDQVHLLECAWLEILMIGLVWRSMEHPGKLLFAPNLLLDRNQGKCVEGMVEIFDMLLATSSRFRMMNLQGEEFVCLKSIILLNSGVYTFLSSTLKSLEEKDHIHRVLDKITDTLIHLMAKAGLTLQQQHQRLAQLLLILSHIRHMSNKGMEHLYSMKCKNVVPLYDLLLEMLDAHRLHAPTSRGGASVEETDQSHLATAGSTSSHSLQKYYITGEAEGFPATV
Sequence of Transcription factor Sp1 (Homo sapiens) (P08047 whole entry, looked up): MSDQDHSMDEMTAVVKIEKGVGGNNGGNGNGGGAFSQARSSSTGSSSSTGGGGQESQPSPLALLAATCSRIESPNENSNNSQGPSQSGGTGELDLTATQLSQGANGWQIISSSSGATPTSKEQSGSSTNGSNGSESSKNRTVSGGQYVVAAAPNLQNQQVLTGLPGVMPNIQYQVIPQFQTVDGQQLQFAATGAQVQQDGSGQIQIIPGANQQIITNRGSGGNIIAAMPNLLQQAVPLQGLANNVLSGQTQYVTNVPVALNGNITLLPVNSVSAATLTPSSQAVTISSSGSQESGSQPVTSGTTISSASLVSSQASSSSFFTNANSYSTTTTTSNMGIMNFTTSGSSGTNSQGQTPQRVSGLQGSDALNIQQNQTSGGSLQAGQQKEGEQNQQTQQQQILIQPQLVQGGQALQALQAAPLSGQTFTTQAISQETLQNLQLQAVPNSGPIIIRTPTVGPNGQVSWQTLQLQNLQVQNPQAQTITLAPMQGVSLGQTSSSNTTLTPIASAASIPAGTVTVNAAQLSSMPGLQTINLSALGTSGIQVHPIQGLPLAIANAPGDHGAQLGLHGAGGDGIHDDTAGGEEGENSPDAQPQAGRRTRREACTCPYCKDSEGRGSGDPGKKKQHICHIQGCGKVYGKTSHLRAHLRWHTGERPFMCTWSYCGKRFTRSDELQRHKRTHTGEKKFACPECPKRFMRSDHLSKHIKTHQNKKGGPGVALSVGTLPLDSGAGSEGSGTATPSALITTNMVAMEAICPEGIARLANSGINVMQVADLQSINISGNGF
Sequence of Steroid hormone receptor ERR1 (Homo sapiens) (P11474 whole entry, looked up, the tested form may be a part): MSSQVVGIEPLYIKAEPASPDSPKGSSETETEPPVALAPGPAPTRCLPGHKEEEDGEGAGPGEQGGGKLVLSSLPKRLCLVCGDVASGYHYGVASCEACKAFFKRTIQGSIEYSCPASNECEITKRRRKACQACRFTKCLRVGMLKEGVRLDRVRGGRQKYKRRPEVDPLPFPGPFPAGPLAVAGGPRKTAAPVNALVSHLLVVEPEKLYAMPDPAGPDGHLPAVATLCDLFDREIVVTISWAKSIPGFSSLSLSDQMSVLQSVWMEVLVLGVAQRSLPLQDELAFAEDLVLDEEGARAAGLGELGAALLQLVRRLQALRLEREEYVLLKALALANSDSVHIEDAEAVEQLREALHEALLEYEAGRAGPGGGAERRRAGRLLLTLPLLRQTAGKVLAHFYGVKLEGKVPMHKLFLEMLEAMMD

Cc1c(Cl)cccc1Cl
not listed: [18] | [19] | [20]
inactive: all other assays above

CC(=O)c1ccccc1O
not listed: [7] | [13] | [17] | [18] | [19] | [20]
inactive: all other assays above

CC1(C)CC(O)CC(C)(C)N1[O]
not listed: [3] | [13] | [14] | [16] | [19] | [20]
inactive: all other assays above

CCCCCCOC(=O)CCCCC(=O)OCCCCCC
not listed: [13] | [16] | [20]
inactive: all other assays above

CCOC(=O)c1ccc(C)cc1
not listed: [3] | [13] | [16] | [17] | [20]
inactive: all other assays above

O=C1CCCCCCCCCCC1
active: [1] 22.2 µM | [20] 8.96 µM | [14] 21.2 µM
not listed: [2] | [12] | [16] | [17] | [19]
inactive: all other assays above

CC(C)c1cccc(C(C)C)c1N
not listed: [5] | [9] | [19] | [20]
inactive: all other assays above

C[N+](C)(C)CCCNS(=O)(=O)C(F)(F)C(F)(F)C(F)(F)C(F)(F)C(F)(F)C(F)(F)C(F)(F)C(F)(F)F
active: [20] 41.7 µM | [11] 60.6 µM
not listed: [3] | [7] | [9] | [13] | [18] | [19]
inactive: all other assays above

CC1OC(=O)C(C)OC1=O (stereo unspecified)
not listed: [3] | [5] | [13] | [16] | [19] | [20]
inactive: all other assays above
